# Data as given in PubChem BioAssay (NCI).
# This is part of a sample that, as a whole, favours compounds with a hit. Of some 79,000 tested, about 15% had one in any assay. Unmarked numbers belong to inactive results. The source made the active and inactive calls. Cut-off read from the data, not from the text of the source: active = growth inhibition above about 70%; inactive = the rest.
# Assay: NCI Yeast Anticancer Drug Screen. Data for the rad18 strain (AID 177)
# Details: S. cerevisiae rad18 mutant growth inhibition, hits give high values
# Method: Growth inhibition of yeast strains with defined genetic alterations is measured as a screen for potential anti-cancer activity. Selected strains with alterations in DNA damage repair or cell cycle control were exposed to compounds and growth inhibition was measured relative to vehicle treated controls. The strain used in this assay is rad18
Structure (SMILES),growth inhibition (at 1.2 µM),growth inhibition (at 3.7 µM),growth inhibition (at 11.0 µM),growth inhibition (at 33.0 µM),growth inhibition (at 100.0 µM)
CCOC(=O)c1cc([N+](=O)[O-])c(Sc2ncnc3nc[nH]c23)c([N+](=O)[O-])c1,-17%,9%,55%,82% (active),84% (active)
C=C(C(=C)n1nnc(C(=O)OC)c1C(=O)OC)n1nnc(C(=O)OC)c1C(=O)OC,0%,0%,1%,0%,-1%
S=c1sc2c(s1)SCCS2,-4%,-3%,-2%,-15%,6%
O=C(O)C1CC(c2ccccc2)=NN1c1ccccc1 (stereo not given),-38%,-37%,-12%,26%,96% (active)
NC(N)=NS(=O)(=O)c1ccc(Nc2c3ccccc3nc3c(C(=O)NCCO)cccc23)cc1,-1%,0%,9%,7%,77% (active)
CC1SC2(C(=O)Nc3ccc(Cl)cc32)N(c2ccc(Cl)cc2)C1=O (stereo not given),-41%,11%,35%,97% (active),81% (active)
c1ccc(-c2cnc3ccccc3c2)cc1,-2%,-3%,0%,6%,99% (active)
COC(=O)CC1CCc2c(ccc3ccccc23)C1(C)C(=O)OC (stereo not given),-10%,-4%,-2%,-3%,20%
